Our source for the sensor-assay potency score (higher = more potent) values is the OligoGym collection.
Note: reference of the scale not given here.

The first assay concerns the target SPATS2L. As to the kind of experiment: pooled miR-30 sensor sort-seq; sequence = guide strand. Particulars: shRNA.
For the sequence TTGGTTAGAAGATCCATTCTGC, the sensor-assay potency score (higher = more potent) worked out at 0.635.
Same read-out and setting: with TTCATTATTGCTTTTGTTGGGA the figure was 0.203; with TTCGTTAGCAGAATCTGTGGAC, 0.593; with TATATTCTGATTGACACTCTTT, 0.138.
Regarding TATCTAGTTAGAGAAACGGTGC, the sensor-assay potency score (higher = more potent) was -0.565.
With TTTAGAACTTGAATTGCACTGC, the sensor-assay potency score (higher = more potent) was found to be 0.683.
For TTGTTGGGAACAACTGATCTAA, the sensor-assay potency score (higher = more potent) was -0.513.
The same measure, in the same setting: with TTGTCTTTAGCATCTTTGTTGC the figure was -0.548; with TTCTTCTTTAACTTTATCCATT, -1.35; with TTGATCTTCTTCACGGAACTAT, -0.0493.
TTGAATTGCACTGCCATCCACA returned a sensor-assay potency score (higher = more potent) of 0.0707.
TATTGTTCTTCTTTTTTCCTGT returned a sensor-assay potency score (higher = more potent) of 0.296.

For the next assay, the target named is SPESP1. Described as above. Particulars: shRNA.
Regarding TAGATTTTTTCTCACGACCTGG, the sensor-assay potency score (higher = more potent) was -0.569.
Consider TCCATGTGTAACTAGCTCCTTA, for which the sensor-assay potency score (higher = more potent) was -0.658.
Same read-out and setting: with TTGTTTTTAATTTATGTTCTGC the figure was 0.0799.
For the sequence TTGTTTTGCAGCTGGCTCCGGC, the sensor-assay potency score (higher = more potent) is -0.682.
Turning to TAGATGATTCAGTAACAACTGG, the sensor-assay potency score (higher = more potent) was -0.346.
